Hits are enriched below; roughly 2.2% of the tested compounds scored in any of these assays.
PLCg1 inh = PLC-gamma1 (human) inhibition, primary screen; purified PLC-gamma1, fluorogenic substrate, fluorescence; inhibition, % at 12.2 µM; actives 0.84% (n = 370,000); AID 720700
FAS TE block = inhibitors of human fatty acid synthase thioesterase domain; AID 602261; inhibition, % at 15 µM; actives 0.67% (n = 360,000); P49327; recombinant FAS-TE, OMFH fluorogenic substrate, fluorescence endpoint;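 active = compounds whose normalised, plate-corrected inhibition of enzyme fluorescence in the single-dose primary screen is 50% or more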;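 note: 0% = DMSO with enzyme and 100% = substrate without enzyme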
PLCb3 inh = inhibitors of human phospholipase C beta3. Purified PLC-beta3, fluorogenic substrate, fluorescence. inhibition, % at 12.2 µM. actives 0.18% (n = 370,000). AID 720704; in the data active = inhibition above about 11%;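 note: 0% = median of compound wells on plate and 100% = full blocker control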
H9c2 protect = myocardial damage modulation in H9c2 cells; H9c2 cardiomyocytes, H2O2 injury protection, ATPLite, 2 h; AID 588492; protection from H2O2 cell death, % at 20 µM; actives 0.63% (n = 360,000);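 active = compounds giving at least 50% protection of heart cells from peroxide-induced death in the single-dose screen, raw or plate-pattern-corrected value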;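 note: 0% = DMSO wells with peroxide and 100% = DMSO wells without peroxide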
PLCg1 ctr = PLC-gamma1 inhibition, counter-screen for PLC-beta3 hits. shares compounds with PLCg1 inh. purified PLC-gamma1, fluorogenic substrate, fluorescence. inhibition, % at 12.3 µM. actives 3.1% (n = 3,300). AID 743258
PLCbeta3 conf = confirmation of human PLC-beta3 inhibitors; actives 1% (n = 3,300); inhibition, % at 12.3 µM; purified PLC-beta3, fluorogenic substrate fluorescence; shares compounds with PLCg1 inh; in the data active = inhibition above about 11%
An asterisk follows results filed as active. Cut-off read from the data, not from the text of the source, unless noted: active = inhibition above about 9.5%; inactive = the rest.

What do the screens show for `COc1ccc(NC(=O)c2cc(-c3ccc(OC)c(OC)c3)on2)cc1OC`?
PLCg1 inh: 10.0*; FAS TE block: -6; PLCb3 inh: 10; H9c2 protect: -3; PLCg1 ctr: -155; PLCbeta3 conf: -194

How did CC(C)(C)C1CCC(C(=O)Nc2ccccc2N2CCOCC2)CC1 (stereo unspecified) do in these assays?
PLCg1 inh: 1; FAS TE block: 19; PLCb3 inh: -1; H9c2 protect: -6

How did CCC(Sc1nc(C)cc(C)n1)C(=O)O (stereo unspecified) do in these assays?
PLCg1 inh: -6; FAS TE block: -7; PLCb3 inh: 0; H9c2 protect: 2

What do the screens show for `CCCNC(=O)c1cc2c(c(-c3cccc(-c4ccccc4F)c3)n1)[C@@H](CCO)N(C(=O)CC1CC1)C2`?
PLCg1 inh: -2; FAS TE block: -2; PLCb3 inh: 2

How did N#Cc1ccc(Cn2ccc3ccc(-c4ccc5ccn(Cc6ccc(C#N)cc6)c5c4)cc32)cc1 do in these assays?
PLCg1 inh: -52; PLCb3 inh: -66

How did O=C(CCCN1C(=O)/C(=C/c2ccco2)SC1=S)Nc1cccc(C(=O)O)c1 do in these assays?
PLCg1 inh: 11*; FAS TE block: 2; PLCb3 inh: -12; H9c2 protect: -5; PLCg1 ctr: 9; PLCbeta3 conf: -14

How did O=C(CSc1nccn1Cc1ccco1)Nc1cccc(F)c1 do in these assays?
PLCg1 inh: 10.0*; FAS TE block: 1; PLCb3 inh: -4; H9c2 protect: 0; PLCg1 ctr: -4; PLCbeta3 conf: -1

How did Cn1cc(CNCc2cnc3ccccn23)c(-c2ccc(Oc3ccccc3)cc2)n1 do in these assays?
PLCg1 inh: 15*; FAS TE block: 2; PLCb3 inh: 8; H9c2 protect: 1; PLCg1 ctr: 2; PLCbeta3 conf: 5

How did O=C(OCC(=O)N1CCCCC1)c1ccc2ccccc2n1 do in these assays?
PLCg1 inh: -23; FAS TE block: -5; PLCb3 inh: -5; H9c2 protect: 2

What do the screens show for `O=C(COc1ccc(Br)cc1Br)NC(=O)NC1CCCC1`?
PLCg1 inh: 2; FAS TE block: 22; PLCb3 inh: 2; H9c2 protect: -6

Results for COc1ccc([C@H]2N[C@]3(CCCN(Cc4ccc(Br)cc4)C3=O)[C@H]3C(=O)N(Cc4ccccc4)C(=O)[C@@H]23)cc1 ?
PLCg1 inh: 8; FAS TE block: 35; PLCb3 inh: 0; H9c2 protect: 0

How did CC1CCN(C(=O)Cn2c(=O)n(CCCC(=O)NCc3ccco3)c(=O)c3sccc32)CC1 do in these assays?
PLCg1 inh: 13*; FAS TE block: -2; PLCb3 inh: -2; H9c2 protect: 4; PLCg1 ctr: -7; PLCbeta3 conf: -2

How did Cc1cc(Oc2ccc(C#N)cc2)nc(N2CCOCC2)n1 do in these assays?
PLCg1 inh: 0; FAS TE block: -5; PLCb3 inh: 1; H9c2 protect: 2

Results for Cc1nnc(SCCC#N)n(CCC#N)c1=O ?
PLCg1 inh: 3; FAS TE block: -3; PLCb3 inh: 2; H9c2 protect: -4

How did COc1ccc(Cc2nnc(SCC(=O)Nc3ccc(C)cc3)n(N)c2=O)cc1 do in these assays?
PLCg1 inh: 10*; FAS TE block: -11; PLCb3 inh: -4; H9c2 protect: 4; PLCg1 ctr: -8; PLCbeta3 conf: -3

How did Cc1ccc(C)c(OCCC(=O)OCC(=O)NNC(=O)c2ccccc2)c1 do in these assays?
PLCg1 inh: 0; FAS TE block: 0; PLCb3 inh: -7; H9c2 protect: -2

How did O=C(O)C(=Cc1ccc([N+](=O)[O-])cc1)c1ccccc1 do in these assays?
PLCg1 inh: -1; PLCb3 inh: 0

Results for CC12c3ccccc3C(c3ccccc31)C1C(=O)N(c3cccnc3)C(=O)C12 (stereo unspecified) ?
PLCg1 inh: 12*; FAS TE block: -8; PLCb3 inh: 10; H9c2 protect: 4; PLCg1 ctr: -4; PLCbeta3 conf: -3

How did CCN(CC)S(=O)(=O)c1cccc(-c2nnc(SC(C)C(N)=O)n2CCc2ccccc2)c1 (stereo unspecified) do in these assays?
PLCg1 inh: 7; FAS TE block: -1; PLCb3 inh: 2; H9c2 protect: 1

Results for CCOc1ccc(N(CC(=O)NN=C2CCN(C)CC2)S(=O)(=O)c2ccc(Br)cc2)cc1 ?
PLCg1 inh: 5; FAS TE block: 6; PLCb3 inh: -4; H9c2 protect: -2

How did N/C(=N\N=C\c1cccs1)SC1CC(=O)N(c2cccc([N+](=O)[O-])c2)C1=O (stereo unspecified) do in these assays?
PLCg1 inh: 0; FAS TE block: 11; PLCb3 inh: 1; H9c2 protect: 0

How did CCOc1ccc(NC(=O)CCNC(=O)Cn2cnc3ccccc3c2=O)cc1 do in these assays?
PLCg1 inh: 9.6*; FAS TE block: -5; PLCb3 inh: -9; H9c2 protect: 1; PLCg1 ctr: -1; PLCbeta3 conf: 1

What do the screens show for `O=C(NCCc1ccccc1)c1c[nH]c2ccccc2c1=O`?
PLCg1 inh: 9; FAS TE block: -2; PLCb3 inh: 11*; H9c2 protect: 12; PLCg1 ctr: -3; PLCbeta3 conf: -2

What do the screens show for `COC(=O)[C@]12C[C@H](CC(=O)N3CCCC3)C(=O)N(CCC3=CCCCC3)C1=C[C@H](C1CCCC1)O[C@@H]2C`?
PLCg1 inh: 11*; PLCb3 inh: 1; PLCg1 ctr: -3; PLCbeta3 conf: 0

Results for O=C(CN1C(=O)NC2(CCCCC2)C1=O)N1CCN(S(=O)(=O)c2ccc(F)cc2)CC1 ?
PLCg1 inh: 2; FAS TE block: -6; PLCb3 inh: -5; H9c2 protect: -3

What do the screens show for `Cc1onc(-c2ccccc2)c1C(=O)NC(=S)NNC(=O)c1cccnc1`?
PLCg1 inh: 10*; FAS TE block: -10; PLCb3 inh: 5; H9c2 protect: 6; PLCg1 ctr: -2; PLCbeta3 conf: -1

Results for COC(=O)C1CN(CC(C)C)CCS(=O)(=O)N1Cc1ccc(C(F)(F)F)cc1 (stereo unspecified) ?
PLCg1 inh: -1; PLCb3 inh: 3

How did Cc1cc(Cl)c(OCCCN2CCCCC2)c(Br)c1 do in these assays?
PLCg1 inh: 10*; FAS TE block: -5; PLCb3 inh: 6; H9c2 protect: 12; PLCg1 ctr: -5; PLCbeta3 conf: 0

What do the screens show for `CC(=O)OCC(=O)C1CCC2C3CCC4=CC(=O)C=CC4(C)C3CCC12C` (stereo unspecified)?
PLCg1 inh: 5; FAS TE block: 3; PLCb3 inh: 6; H9c2 protect: 0

What do the screens show for `CCCOc1cccc(/C=N/NC(=O)c2csc(C)c2C)c1`?
PLCg1 inh: 11*; FAS TE block: 14; PLCb3 inh: 5; H9c2 protect: -16; PLCg1 ctr: -4; PLCbeta3 conf: -2

How did CSc1cnn(CCC#N)c(=O)n1 do in these assays?
PLCg1 inh: 12*; FAS TE block: 2; PLCb3 inh: 4; PLCg1 ctr: -6; PLCbeta3 conf: 0
